Results filed as inconclusive are left out. A call without a number means that no potency is given here. The source made the active and inactive calls. The call rests on the fitted dose curve; in most records, active means well fitted curve in the direction sought with a large enough effect; inconclusive means small, poorly fitted or top-dose-only effect, or another doubt; inactive means no such curve, though single readings can be large or run the other way.

The nature of the experiment: Secondary Assay for Inhibitors of Human Cdc-like kinase 4 (Clk4): HEK-293 Cell Viability Assay.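 Further: cytotoxic hits lower the ATP light signal so activity reflects loss of viability.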 Particulars: HEK-293 viability, ATP luminescence (CellTiter-Glo), 24/48 h; series mostly up to 46.1 µM. The procedure, abridged:
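Cytotoxicity was measured as ATP luminescence (CellTiter-Glo) after 24 or 48 h compound exposure at 37 degrees C. HEK-293 cells in MEM with 10% FBS had been seeded 4 h earlier.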
A general note: Cellular ATP, detected with luciferase, serves as a proxy for viable cell number.
For `Cc1ccc(CN(C)c2ncnc3ccc(-c4ccc(CO)n4C)cc23)o1`, the Potency result is “inactive”. Turning to `Cc1nc(C)c(-c2ccc3ncnc(NCCc4cnc[nH]4)c3c2)s1`, the Potency result was “inactive”. In the case of `Cc1ccc(CN(C)c2ncnc3ccc(-c4ccc(C(=O)O)o4)cc23)o1`, the Potency result is “inactive”. With `Fc1c(-c2ccc3ncnc(NCc4cccs4)c3c2)ccc2c1OCO2` the entry was “inactive”; with `CC(=O)c1ccc(-c2ccc3ncnc(NCc4ccc(C)o4)c3c2)o1`, “inactive”. With `CCOC(=O)c1ccoc1-c1ccc2ncnc(NCc3csc(C)n3)c2c1`, the Potency entry is “inactive”. Regarding `c1c[nH]c(CNc2ncnc3ccc(-c4ccoc4)cc23)n1`, the Potency result was “inactive”. With `c1nc(NCC2CCCO2)c2ccc(-c3ccc4c(c3)OCO4)cc2n1` (centres undefined) the entry was “inactive”; with `Cc1nc(CNc2ncnc3ccc(-c4ccoc4C)cc23)cs1`, “inactive”.

These data come from PubChem BioAssay AID504534 (National Center for Advancing Translational Sciences (NCATS), 2011).
